The values below come from PubChem BioAssay (EPA / NIEHS).

Records with an inconclusive call do not appear. Active and inactive are the calls of the source. The calls were made as follows: active = hit-call score of the fitted dose curve at least 0.9, where 1 is the maximum; inconclusive = response in the unintended direction; inactive = score below 0.9.

human Ephrin type-B Receptor 1 (EphB1), EPHB1 (gene 2047), sequence (P54762 whole entry, looked up): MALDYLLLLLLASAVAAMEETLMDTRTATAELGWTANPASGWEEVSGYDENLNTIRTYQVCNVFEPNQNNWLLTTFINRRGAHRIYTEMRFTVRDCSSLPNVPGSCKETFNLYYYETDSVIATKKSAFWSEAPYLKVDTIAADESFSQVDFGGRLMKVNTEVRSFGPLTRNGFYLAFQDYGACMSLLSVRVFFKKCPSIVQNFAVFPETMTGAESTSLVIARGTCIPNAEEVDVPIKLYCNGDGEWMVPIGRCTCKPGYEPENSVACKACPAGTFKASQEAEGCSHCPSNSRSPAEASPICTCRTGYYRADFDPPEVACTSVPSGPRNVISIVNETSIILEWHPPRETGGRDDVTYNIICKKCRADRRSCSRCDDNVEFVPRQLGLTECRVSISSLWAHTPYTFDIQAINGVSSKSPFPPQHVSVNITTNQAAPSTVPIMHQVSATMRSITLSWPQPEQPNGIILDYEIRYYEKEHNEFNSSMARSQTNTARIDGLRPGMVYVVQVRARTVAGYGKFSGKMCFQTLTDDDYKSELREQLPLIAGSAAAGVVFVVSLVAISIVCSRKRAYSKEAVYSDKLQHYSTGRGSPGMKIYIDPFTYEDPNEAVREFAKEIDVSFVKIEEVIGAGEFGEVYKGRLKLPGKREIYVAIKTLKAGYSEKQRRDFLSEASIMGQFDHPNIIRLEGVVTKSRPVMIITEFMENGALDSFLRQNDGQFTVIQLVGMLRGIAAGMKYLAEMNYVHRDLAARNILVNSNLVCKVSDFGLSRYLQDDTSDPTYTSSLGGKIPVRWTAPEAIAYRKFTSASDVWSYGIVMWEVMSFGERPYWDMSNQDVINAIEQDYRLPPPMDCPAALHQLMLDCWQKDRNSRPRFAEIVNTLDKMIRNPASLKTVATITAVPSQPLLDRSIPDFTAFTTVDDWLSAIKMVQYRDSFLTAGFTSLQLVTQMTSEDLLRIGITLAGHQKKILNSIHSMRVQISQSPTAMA
human Casein Kinase 2- alpha 2 beta 2 (CK2a2b2), CSNK2A1 (gene 1457), sequence (P68400 whole entry, looked up): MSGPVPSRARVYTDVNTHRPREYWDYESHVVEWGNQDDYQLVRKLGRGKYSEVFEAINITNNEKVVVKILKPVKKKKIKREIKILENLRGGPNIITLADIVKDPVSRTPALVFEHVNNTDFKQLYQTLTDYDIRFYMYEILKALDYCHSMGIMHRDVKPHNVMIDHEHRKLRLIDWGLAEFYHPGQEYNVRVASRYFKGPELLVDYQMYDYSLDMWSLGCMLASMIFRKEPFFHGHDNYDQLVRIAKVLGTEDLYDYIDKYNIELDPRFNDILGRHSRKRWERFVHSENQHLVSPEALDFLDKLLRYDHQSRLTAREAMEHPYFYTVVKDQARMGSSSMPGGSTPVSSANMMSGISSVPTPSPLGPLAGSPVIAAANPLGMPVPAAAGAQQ
human Esterase Plasma (ES), BCHE (gene 590), sequence (P06276 whole entry, looked up): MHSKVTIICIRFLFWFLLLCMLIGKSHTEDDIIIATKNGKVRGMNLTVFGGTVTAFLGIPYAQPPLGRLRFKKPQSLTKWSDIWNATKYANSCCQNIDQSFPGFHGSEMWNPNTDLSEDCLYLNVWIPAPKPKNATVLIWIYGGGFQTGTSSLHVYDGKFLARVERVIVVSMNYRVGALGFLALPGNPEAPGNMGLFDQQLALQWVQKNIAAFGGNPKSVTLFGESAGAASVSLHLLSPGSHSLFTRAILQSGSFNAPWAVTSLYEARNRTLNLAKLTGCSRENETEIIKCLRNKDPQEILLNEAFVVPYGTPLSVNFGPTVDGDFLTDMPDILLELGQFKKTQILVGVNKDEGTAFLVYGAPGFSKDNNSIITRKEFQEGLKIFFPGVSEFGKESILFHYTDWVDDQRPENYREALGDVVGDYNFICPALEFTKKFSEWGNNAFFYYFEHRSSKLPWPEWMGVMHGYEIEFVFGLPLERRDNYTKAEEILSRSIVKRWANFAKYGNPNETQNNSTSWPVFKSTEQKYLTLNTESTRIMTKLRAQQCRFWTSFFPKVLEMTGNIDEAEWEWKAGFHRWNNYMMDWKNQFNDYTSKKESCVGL

In one assay the target is human Casein Kinase 2- alpha 2 beta 2 (CK2a2b2), CSNK2A1 (gene 1457) (UniProt P68400). As to the kind of experiment: NVS_ENZ_hCK2a2b2: NovaScreen (NVS) Enzymatic Assay for human Casein Kinase 2- alpha 2 beta 2 (CK2a2b2) (AID 2283147). The procedure, abridged:
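Compounds were first screened in duplicate at 25 uM, and those passing the threshold were re-tested in concentration series up to a 50 uM maximum. Kinase activity of recombinant human CK2 α2β2 was measured 1 h after dosing by fluorescent substrate/product mobility-shift separation.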
Consider `CCC(=O)Nc1ccc(Cl)c(Cl)c1`, for which the AC50 is 1.66 µM (active). For `CCOP(=S)(Oc1cnc(C(C)(C)C)nc1)OC(C)C` (stereo not drawn), the result was inactive. For the molecule `CC(Oc1cccc(Cl)c1)C(=O)O` (stereo not drawn), the AC50 was 15 µM (active). With `O=C(O)c1cc(Oc2ccc(C(F)(F)F)cc2Cl)ccc1[N+](=O)[O-]`, the outcome was inactive.

As for `CN(C)[C@@H]1C(=O)C(C(N)=O)=C(O)[C@@]2(O)C(=O)C3=C(O)c4c(O)cccc4[C@@](C)(O)[C@H]3[C@H](O)[C@@H]12`, the concentration at half-maximal activity (AC50) is 23.1 µM (active).

Another assay deals with human Dual Specificity Protein Phosphatase 3 (DUSP3), DUSP3 (gene 1845) (UniProt P51452). Kind of assay: NVS_ENZ_hDUSP3: NovaScreen (NVS) Enzymatic Assay for human Dual Specificity Protein Phosphatase 3 (DUSP3) (AID 2283152). The procedure, abridged: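 Cell-free fluorescence-intensity enzyme activity assay with recombinant protein and substrate; loss of signal fitted relative to DMSO baseline. Primary screen in duplicate at 25 uM, actives then run in concentration series; measured 0 h after dosing.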
human Dual Specificity Protein Phosphatase 3 (DUSP3), DUSP3 (gene 1845), sequence (P51452 whole entry, looked up): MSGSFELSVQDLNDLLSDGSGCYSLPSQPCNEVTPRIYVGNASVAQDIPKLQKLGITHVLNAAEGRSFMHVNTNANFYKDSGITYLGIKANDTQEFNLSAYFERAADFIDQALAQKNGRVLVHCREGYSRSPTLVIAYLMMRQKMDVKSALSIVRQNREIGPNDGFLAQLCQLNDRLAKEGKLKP
For the molecule `CC[C@H](C)[C@H]1O[C@]2(C=C[C@@H]1C)C[C@@H]1C[C@@H](C/C=C(\C)[C@@H](O[C@H]3C[C@H](OC)[C@@H](O[C@H]4C[C@H](OC)[C@@H](NC)[C@H](C)O4)[C@H](C)O3)[C@@H](C)/C=C/C=C3\CO[C@@H]4[C@H](O)C(C)=C[C@@H](C(=O)O1)[C@]34O)O2`, the outcome was inactive. As to `CCCOCC(=Nc1ccc(Cl)cc1C(F)(F)F)n1ccnc1`, the result was inactive.

With `C=C(C)[C@H]1Cc2c(ccc3c2O[C@@H]2COc4cc(OC)c(OC)cc4[C@@H]2C3=O)O1`, the result was inactive.

For `CCCCOC(=O)[C@@H](C)Oc1ccc(Oc2ccc(C#N)cc2F)cc1`, the molecule was called inactive. As to `S=C1NCCN1`, the call was inactive. In the case of `C#CCC1=C(C)C(OC(=O)C2C(C=C(C)C)C2(C)C)CC1=O` (stereo not drawn), the molecule was classed as inactive. For the molecule `CN(C)[C@@H]1C(=O)C(C(N)=O)=C(O)[C@@]2(O)C(=O)C3=C(O)c4c(O)cccc4[C@@](C)(O)[C@H]3[C@H](O)[C@@H]12`, the AC50 was 2.62 µM (active).

In the next assay the target is human Elastase, ELANE (gene 1991) (UniProt P08246). As to the kind of experiment: NVS_ENZ_hElastase: NovaScreen (NVS) Enzymatic Assay for human Elastase (AID 2283153). As for the experimental part: NVS_ENZ_hElastase is a biochemical, single-readout assay that uses extracted gene-proteins from Human neutrophils in a cell-free assay. Measurements were taken 1.5 hours after chemical dosing in a 96-well plate.NVS_ENZ_hElastase is one of one assay component(s) measured or calculated from the NVS_ENZ_hElastase assay. It is designed to make measurements of enzyme activity, a form of enzyme reporter, as detected with absorbance signals by Spectrophotometry technology.Data from the assay component NVS_ENZ_hElastase was analyzed into 1 assay endpoint. This assay endpoint, NVS_ENZ_hElastase, was analyzed in the positive analysis fitting direction relative to DMSO as the negative control and baseline of activity. Using a type of enzyme reporter, loss-of-signal activity can be used to understand changes in the enzymatic activity as they relate to the gene ELANE. Furthermore, this assay endpoint can be referred to as a primary readout, because this assay has produced multiple assay endpoints where this one serves a enzymatic activity function. To generalize the intended target to other relatable targets, this assay endpoint is annotated to the protease intended target family, where the subfamily is serine protease.
human Elastase, ELANE (gene 1991), sequence (P08246 whole entry, looked up): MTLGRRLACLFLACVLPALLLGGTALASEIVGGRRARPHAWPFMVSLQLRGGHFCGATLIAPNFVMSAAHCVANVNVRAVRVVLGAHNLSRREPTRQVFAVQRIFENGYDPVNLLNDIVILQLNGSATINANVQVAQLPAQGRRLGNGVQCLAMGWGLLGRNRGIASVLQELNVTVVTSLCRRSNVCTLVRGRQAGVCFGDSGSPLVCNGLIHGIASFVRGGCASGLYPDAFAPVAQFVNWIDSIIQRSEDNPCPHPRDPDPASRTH
Binding assays used specific radioligands (tritiated, iodinated) with non-radioactive competitive displacement ligands in agonist or antagonist protocols (as indicated) and various reference compounds and inhibitors to titrate specific binding to receptors and transporters. Most enzyme assays (CYPs, kinases, phosphatases, proteases, HDACs) used recombinant protein and specific substrates (fluorescence mostly, some colorimetric and radioactive) and inhibitors, followed by a biochemical separation of substrate and product. All assays for the biochemical HTS were initially run in duplicate at a single concentration (10 uM for CYP450 assays and 25 uM for all others). Assay-chemical combinations meeting a pre-defined threshold (e.g., 30% inhibition and other criteria defined below) were then run in singleton concentration-response format with maximum concentration of 20 uM for CYPs and 50 uM for all others. Each assay was run with positive and negative controls, and concurrent controls on every plate. The follow-up (secondary) screen tested active chemical-pairs in concentration series, as well as a few additional assays not tested in the primary screen, some selected negative inactives, and several cases re-run in the concentration series for confirmatory purposes.
Turning to `CC(C)[C@H](C(=O)O[C@H](C#N)c1cccc(Oc2ccccc2)c1)c1ccc(Cl)cc1`, the call was inactive.

`CCCSP(=O)(OCC)Oc1ccc(Br)cc1Cl` (stereo not drawn): the AC50 is 25 µM (active). Regarding `S=C1NCCN1`, the outcome was inactive. Regarding `CCOP(=O)(OCC)Oc1cc(C)nc(C(C)C)n1`, the molecule was called inactive. With `CCOP(=S)(OCC)Oc1cc(C)nc(C(C)C)n1`, the call was inactive.

The target in another assay is human Ephrin type-B Receptor 1 (EphB1), EPHB1 (gene 2047) (UniProt P54762). Kind of assay: NVS_ENZ_hEphB1: NovaScreen (NVS) Enzymatic Assay for human Ephrin type-B Receptor 1 (EphB1) (AID 2283154). Summed up:
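Recombinant EphB1 activity read by fluorescence after mobility-shift separation of product from substrate, 1 h post-dosing. Compounds screened in duplicate at 25 uM; inhibition scored as signal loss relative to DMSO.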
As for `CC(COc1ccc(Oc2ccccc2)cc1)Oc1ccccn1` (stereo not drawn), the call was inactive.

Turning to `CCCSP(=O)(OCC)Oc1ccc(Br)cc1Cl` (stereo not drawn), the call was inactive. Regarding `CNC(=O)Oc1cccc2c1OC(C)(C)O2`, the call was inactive. Still for that read-out and setting: the result for `CCCCSP(=O)(SCCCC)SCCCC` reads “inactive”; that for `COP(=O)(OC)C(O)C(Cl)(Cl)Cl` (stereo not drawn), “inactive”.

Turning to `CCOP(=S)(OCC)OC(Cl)C(Cl)(Cl)Cl` (stereo not drawn), the molecule was classed as inactive. With `CCc1cccc(C)c1N(C(=O)CCl)C(C)COC` (stereo not drawn), the molecule was called inactive.

A further assay has as its target human Esterase Plasma (ES), BCHE (gene 590) (UniProt P06276). As to the kind of experiment: NVS_ENZ_hES: NovaScreen (NVS) Enzymatic Assay for human Esterase Plasma (ES) (AID 2283157). Summed up:
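Primary single-concentration screen at 25 uM in duplicate, then concentration-response to a 50 uM top dose. Human plasma esterase activity detected colorimetrically after 0.25 h incubation, with DMSO as baseline.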
With `COP(=O)(OC)OC(Br)C(Cl)(Cl)Br` (stereo not drawn), the AC50 was 3.82 µM (active). On the same count and under the same terms, the result for `CCOP(=S)(OCC)Oc1ccc([N+](=O)[O-])cc1` reads 17.5 µM (active); that for `COP(=O)(OC)SCn1c(=O)oc2cc(Cl)cnc21`, 18.5 µM (active). Turning to `CCCSP(=O)(OCC)Oc1ccc(Br)cc1Cl` (stereo not drawn), the AC50 is 0.968 µM (active).

As for `CCCCOC(=O)c1ccccc1C(=O)O`, the result was inactive. Consider `CNC(=O)ON=C(SC)C(=O)N(C)C`, for which the AC50 was 20.2 µM (active). As to `CCOP(=S)(Oc1cnc(C(C)(C)C)nc1)OC(C)C` (stereo not drawn), the AC50 is 25 µM (active). Still for that read-out and setting: the result for `CCOP(=S)(OCC)OC(Cl)C(Cl)(Cl)Cl` (stereo not drawn) reads 16.2 µM (active). Consider `CN(C)[C@@H]1C(=O)C(C(N)=O)=C(O)[C@@]2(O)C(=O)C3=C(O)c4c(O)cccc4[C@@](C)(O)[C@H]3[C@H](O)[C@@H]12`, for which the result was inactive.

A word on the AC50: it is the concentration giving half of the maximal activity seen.
